Compound activity deposited in PubChem by Sanford-Burnham Center for Chemical Genomics.
NALP3 yeast inh = inhibitors of NALP3 inflammasome in yeast. inhibition, % at 10 µM. 0.39% of 330,000 active. Yeast reconstituted NLRP3/ASC/caspase-1, beta-gal luminescence, 24 h. AID 2825;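 active = inhibition of 50% or more; inactive = inhibition below 50%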;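 note: plate controls were induced DMSO wells for no effect and uninduced yeast grown without galactose for full effect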
tim10-1 inh = inhibits growth of tim10-1 mutant yeast; inhibition, % at 20 µM; 2.2% of 330,000 active; S. cerevisiae tim10-1 ts strain growth, BacTiter-Glo, 24 h;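 active = inhibition of at least 40%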;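 note: mutant grown at 25 °C; 0% = DMSO wells with yeast and 100% = wells holding no yeast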
NALP1 yeast inh = NALP1 inhibition; S. cerevisiae NALP1/ASC/caspase-1 growth, X-gal OD620, 72 h; inhibition, % at 10 µM; 0.61% of 280,000 active; AID 2071; in the data active = inhibition mostly above about 24%, no sharp cut-off; inactive = mostly below about 32%
tim23-1 inh = inhibits growth of tim23-1 mutant yeast; S. cerevisiae tim23-1 growth, BacTiter-Glo luminescence, 24 h; inhibition, % at 20 µM; 1.3% of 330,000 active; AID 463212;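 active = growth inhibition of the mutant yeast at or above 50%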;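 note: temperature-sensitive mutant grown at 25 °C; plate controls were DMSO-treated mutant yeast for no effect and medium wells lacking yeast for full effect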
TIM10 inh = TIM10 yeast growth inhibition | S. cerevisiae TIM10 strain growth, BacTiter-Glo luminescence, 24 h | inhibition, % at 10 µM | 1.4% of 330,000 active;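 active = inhibition of 40% or more at the single tested concentration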;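 note: wild-type TIM10 isogenic control strain grown at permissive 25 °C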
tim23-1 conf = confirmation of tim23-1 mutant yeast growth inhibitors | shares compounds with tim23-1 inh | S. cerevisiae tim23-1 growth, BacTiter-Glo luminescence, 24 h | inhibition, % at 20 µM | 83% of 4,400 active | AID 463218;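 active = inhibition above about 39% in either of two replicate wells at 20 µM, limit read from the data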;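 note: temperature-sensitive tim23-1 mutant grown at 25 °C; 0% = DMSO wells with yeast and 100% = medium wells without yeast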
Numbers without * were called inactive; . = no result given. Rows were chosen to be rich in hits. Some 4% of all compounds tested hit in one or more screens of this group.

SMILES | NALP3 yeast inh | tim10-1 inh | NALP1 yeast inh | tim23-1 inh | TIM10 inh | tim23-1 conf
Cc1noc(C)c1CSc1nc2ccccc2c(=O)n1-c1ccccc1 | 3.1 | 32.2 | 11.3 | 52.0* | 13.1 | 45.1*
O=C(CSc1nnnn1Cc1ccccc1)c1ccc(F)cc1 | -0.8 | 18.7 | . | 53.7* | 29.0 | 52.4*
NC(=S)N/N=C/c1coc2ccc(Br)cc2c1=O | 2.5 | 17.7 | . | 78.3* | 34.0 | 74.8*
CC1=NOC(=O)/C1=C\c1ccc(-c2cccc(Cl)c2)o1 | 4.5 | 15.9 | 8.1 | 56.6* | 31.8 | 68.8*
COc1ccc(NC(=S)NC(=O)C2CCCCC2)cc1 | 19.1 | 19.9 | 19.1 | 11.6 | -11.6 | .
CCc1ccc2c(Cl)c(C(=O)N/N=C/c3c[nH]c4ccccc34)sc2c1 | 11.5 | 9.2 | 5.1 | 52.1* | 19.8 | 38.6*
O=C(Oc1c(Br)cc(C(=S)N2CCOCC2)cc1Br)c1ccc(Cl)cc1 | 12.6 | 31.0 | 7.7 | 26.9 | 35.1 | .
Cc1nc(NS(=O)(=O)c2ccccc2C)c2c3c(sc2n1)CCC3 | 34.7 | 31.7 | 27.1 | 52.7* | 19.8 | 51.0*
CS(=O)(=O)Nc1nnc(Cc2ccccc2)s1 | 12.3 | 5.9 | -79.9 | 9.4 | -13.0 | .
O=C(COC(=O)CC1CCCC1)Nc1ccc(Cl)cc1 | 13.8 | 36.4 | . | 62.4* | 25.6 | 55.2*
CC1CN(Cc2ccccc2)c2ccccc2NC1=S (stereo not drawn) | 21.6 | 25.7 | 8.2 | 36.4 | 29.4 | .
CCN(CC)CCCC(C)Nc1c2ccc(Cl)cc2nc2ccc(OC)cc12 (stereo not drawn) | . | . | 3.0 | . | . | .
S=c1[nH]nc(C2CCCCC2)n1/N=C/c1ccc(Cl)cc1 | 17.7 | 35.3 | 4.4 | 63.2* | 39.7 | 30.0
CC(C)CN(C(=O)COC(=O)CNC(=O)c1ccccc1)c1c(N)n(Cc2ccccc2)c(=O)[nH]c1=O | 2.8 | 10.0 | . | -2.2 | 11.7 | .
COc1ccc(N2C(=O)CC(NCC#N)C2=O)cc1 (stereo not drawn) | 3.0 | 4.2 | 7.1 | 9.2 | 0.7 | .
CCn1c(-c2ccccc2)csc1=Nc1ccc(O)cc1 | 26.1 | 39.9 | 12.9 | 58.3* | 35.1 | 38.9*
CCCCNC(=S)N(C)/N=C/c1sc(N2CCCCC2)nc1-c1cccs1 | 2.5 | 28.4 | 28.8 | 16.4 | 17.7 | .
CCN1CCN(C(=S)c2ccc(OC)cc2)CC1 | 9.0 | 11.6 | -27.8 | 4.9 | -18.4 | .
CCN(CC(=O)Nc1cccc(OC)c1)c1ncnc2sc(C)c(C)c12 | 15.6 | 16.4 | . | 32.5 | 1.2 | .
CC(C)=CCc1cc(-c2oc3cc(O)cc(O)c3c(=O)c2O)ccc1O | 29.3 | 8.2 | . | 51.3* | -34.0 | 51.3*
Cc1ccc2c(c1)C(=O)C(=O)N2c1ccc(Cl)cc1 | 15.3 | 12.5 | . | 66.1* | 23.9 | 75.3*
O=C(c1cccc(F)c1)N1CCN(c2cccc(C(F)(F)F)c2)CC1 | -51.4 | 31.5 | -10.1 | 28.8 | 19.9 | .
CC1=NN(c2ccc(C)cc2)C(=O)/C1=C\C=C\c1ccccc1 | 14.8 | 31.6 | 25.1 | 15.7 | 16.8 | .
Cc1cc(C)c(OCCCn2ccnc2)c(C)c1 | -2.7 | 15.0 | 10.1 | 8.9 | -1.2 | .
O=C(NCC(=O)N(c1cnc2ccccc2c1)C(C(=O)NC1CCCC1)c1ccncc1)c1ccco1 (stereo not drawn) | 12.5 | 2.0 | -62.6 | 68.0* | 12.9 | 9.4
SMILES | NALP3 yeast inh | tim10-1 inh | NALP1 yeast inh | tim23-1 inh | TIM10 inh | tim23-1 conf
O=C(Oc1ccc(O)cc1)C12CC3CC(CC(C3)C1)C2 | 13.8 | -19.0 | -0.5 | 63.2* | 25.3 | 65.6*
CC(C)Cn1c(/C=C/c2ccccc2)nc2ccccc21 | 41.2 | 38.7 | 34.0 | 56.0* | 39.4 | 45.7*
CCCCCN1CN(S(=O)(=O)c2cccs2)c2nc3ccccc3nc21 | -13.2 | 9.5 | -10.5 | 18.7 | 6.1 | .
COc1ccc(-c2cc(-c3ccc(F)cc3)nc(N3CCN(C)CC3)n2)cc1 | 34.1 | 28.5 | . | 55.1* | 31.0 | 57.5*
CCSc1ncc(/C=N/Nc2ccccc2)n1C | 34.5 | -4.0 | 52.0 | 14.6 | -23.5 | .
CCn1c(SCC(=O)NC2CC2)nnc1-c1ccc(F)cc1 | 8.3 | -18.6 | 4.9 | -15.4 | -1.0 | .
CC(C)Oc1ccc(CNC(=S)Nc2ccccc2)cc1Cl | 25.1 | 36.6 | -7.9 | 35.3 | 11.4 | .
CC(=O)c1c(C)[nH]c2ccccc2c1=O | 10.6 | -9.8 | 3.3 | 8.2 | -3.9 | .
CCOC(=O)c1cccc2c1-c1ccccc1/C2=N/O | -21.1 | 13.2 | -1.0 | 71.5* | 32.8 | 54.1*
Cc1cccc(OCCN2C(=O)C(=O)c3cc(C)ccc32)c1 | 0.0 | 10.6 | -7.6 | 50.8* | 11.8 | 48.6*
CCn1cc(C(=O)NN)c(=O)c2cc(F)c(N3CCCCC3)cc21 | 12.4 | 16.0 | 0.8 | 50.7* | 7.8 | 20.4
